Assay results from the supplement of paper PMC3414501.
Counter-ions that a name gives are not always drawn. Unmarked numbers belong to inactive results.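 Rule for the calls: active = HIS4 sensitivity z-score above 5 vs DMSO controls; inactive = score 5 or below.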

These compounds were tested on S. cerevisiae NKY1551 his4x/his4B, sporulating (assay: HIS4 meiotic recombination assay sensitivity score (z-score vs DMSO controls); higher = stronger inhibition of sporulation/recombination, active = hit call of the paper). Conditions: stock concentration (mM, diluted 1:100): 7.3.
Experimental: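 NIH Clinical Collection compounds were added 1:100 from stock (about 100 µM final) to S. cerevisiae. Growth: average doubling time (AvgG) over 24 h of BY4741 (wild-type) or AD1-9 (drug-efflux-pump deficient) in rich media. HIS4: the his4x/his4B heteroallelic recombination reporter strain (SK1) was sporulated 5 h with compound at 30°C, then colony density was read on -his plates after 48 h. Sensitivity score = (compound − mean of 8 DMSO controls)/SD of DMSO controls. Hit cutoffs are >2 for growth and >5 for sporulation.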

Structure (SMILES)	HIS4 meiotic recombination assay sensitivity score
CN1[C@@H]2CC(OC(=O)[C@H](CO)c3ccccc3)C[C@H]1[C@@H]1O[C@@H]12 (stereo not given in full)	-0.64

Same assay, conditions: stock concentration (mM, diluted 1:100): 7.6

Structure (SMILES)	HIS4 meiotic recombination assay sensitivity score
CN1CC[C@]23CCCC[C@H]2[C@H]1Cc1ccc(O)cc13 [Levorphanol tartrate]	-1.13

Same assay, conditions: stock concentration (mM, diluted 1:100): 9

Structure (SMILES)	HIS4 meiotic recombination assay sensitivity score
Cc1ncc2n1-c1ccc(Cl)cc1C(c1ccccc1F)=NC2 [Midazolam hydrochloride]	4.65

Same assay, conditions: stock concentration (mM, diluted 1:100): 9.8

Structure (SMILES)	HIS4 meiotic recombination assay sensitivity score
CN1CC[C@]2(c3cccc(O)c3)Cc3nc4ccccc4cc3C[C@H]2C1	0.28

Same assay, conditions: stock concentration (mM, diluted 1:100): 9.9

Structure (SMILES)	HIS4 meiotic recombination assay sensitivity score
CCCCCCCCCOc1ccc2[nH]cc(CCN)c2c1 [5-Nonyloxytryptamine]	-2.09

Same assay, conditions: stock concentration (mM, diluted 1:100): 10

Structure (SMILES)	HIS4 meiotic recombination assay sensitivity score
CN=C1CN(O)C(c2ccccc2)=c2cc(Cl)ccc2=N1 [Chlordiazepoxide]	-1.07
CN1C(=O)CN=C(c2ccccc2)c2cc(Cl)ccc21 [Diazepam]	2.18
CNC1CC(c2ccc(Cl)c(Cl)c2)c2ccccc21 (stereo not given) [Indatraline]	-0.83
C[C@]12Cc3c[nH]nc3C[C@@H]1CC[C@@H]1[C@@H]2CC[C@@]2(C)[C@H]1CC[C@]2(C)O [Stanozolol]	-0.39
c1ccc2c3c([nH]c2c1)CNCC3 [Tryptoline]	-3.38
C=C1C[C@@H]2[C@H](CC[C@]3(C)C(=O)CC[C@@H]23)[C@@]2(C)C=CC(=O)C=C12 [Exemestane]	3.99
Oc1ccc2c3c1O[C@H]1c4[nH]c5ccccc5c4C[C@@]4(O)[C@@H](C2)N(CC2CC2)CC[C@]314 [Naltrindole]	-0.51
C[C@]12CC[C@H]3[C@@H](CCC4=CC(=O)CC[C@@H]43)[C@@H]1CC[C@@H]2O [19-Nortestosterone]	1.09
C[N+]1(C)CCN(c2ccccc2)CC1 [Dimethylphenylpiperazinium Iodide]	-0.3
O=C(O)C(Cl)Cl [Dichloroacetic acid]	-0.62
C[C@]12CCC(=O)C=C1CC[C@@H]1[C@@H]2CC[C@@]2(C)[C@H]1CC[C@]2(C)O [Methyltestosterone]	2.7
CCCN1C[C@H](CSC)C[C@@H]2c3cccc4[nH]cc(c34)C[C@H]21 [Pergolide mesylate]	-0.45
N=C(NCc1ccc(Cl)cc1)SCCCc1c[nH]cn1 [Clobenpropit]	-0.07
COc1cc2c(cc1OC)[C@@]13CCN4CC5=CCO[C@H]6CC(=O)N2[C@H]1[C@H]6[C@H]5C[C@H]43 [Brucine]	0.05
CNC(=O)Oc1ccc2c(c1)[C@]1(C)CCN(C)[C@@H]1N2C [Physostigmine]	-0.16
C[C@H]1CCC[C@H](O)CCCCCc2cc(O)cc(O)c2C(=O)O1 [Zeranol]	-1.27
C#CCN(C)[C@H](C)Cc1ccccc1 [Selegiline]	0.06
Oc1cc2c(cc1O)[C@H]1c3ccccc3CN[C@@H]1CC2	2.29
c1ccc(Cn2ccnc2)cc1 [1-Benzylimidazole]	-0.23
CCCCC/C=C\C/C=C\C/C=C\C/C=C\CCCC(=O)Nc1ccc(O)cc1	-0.8
O=C1CN=C(c2ccccc2)c2cc([N+](=O)[O-])ccc2N1 [Nitrazepam]	-0.13
FC(F)(F)c1cccc(N2CCNCC2)c1	8.84 (active)
COc1ccc2[nH]cc(CCN)c2c1 [5-Methoxytryptamine]	-1.35
NCCc1ccccn1 [2-(2-aminoethyl)pyridine]	-0.1
COc1cccc(C2(O)CCCCC2CN(C)C)c1 (stereo not given) [Tramadol]	-2.65
COC(=O)N1CCN(C(=O)Cc2ccc(Cl)c(Cl)c2)C(CN2CCCC2)C1 (stereo not given)	-0.89
C[C@]12CC[C@H]3[C@@H](CCC4=CC(=O)CC[C@@]43C)[C@@H]1CC[C@@H]2O [Testosterone]	-0.83

Same assay, conditions: stock concentration (mM, diluted 1:100): 10.1

Structure (SMILES)	HIS4 meiotic recombination assay sensitivity score
CC[C@@H](C(N)=O)N1CCCC1=O [Levetiracetam]	-0.77
C[C@]12C/C(=C/O)C(=O)C[C@@H]1CC[C@@H]1[C@@H]2CC[C@@]2(C)[C@H]1CC[C@]2(C)O [Oxymetholone]	8.48 (active)
C[N+]1(CCC(C(N)=O)(c2ccccc2)c2ccccc2)CCCCC1 [Fenpiverinium bromide]	-1.06
COc1ccc2[nH]cc(C3=CCNCC3)c2c1	3.92
C[C@]12CC[C@H](O)CC1=CC[C@@H]1[C@@H]2CC[C@@]2(C)[C@H]1CC[C@]2(C)O [Methylandrostenediol]	-1.02
C=C(C)CN1CC[C@]23c4c5ccc(O)c4O[C@H]2c2[nH]c4ccccc4c2C[C@@]3(O)C1C5	3.9
C[C@]12CCC(=O)C[C@@H]1CC[C@@H]1[C@@H]2CC[C@@]2(C)[C@H]1CC[C@]2(C)O [Mestanolone]	-0.62

Same assay, conditions: stock concentration (mM, diluted 1:100): 19.9

Structure (SMILES)	HIS4 meiotic recombination assay sensitivity score
Cc1ccc(-c2nc3ccc(C)cn3c2CC(=O)N(C)C)cc1 [Zolpidem tartrate]	0.04
